Measurements taken from PubChem BioAssay AID651812 (National Center for Advancing Translational Sciences (NCATS), 2012).
About 650 (31%) of roughly 2,100 compounds were called active. About 16% were inconclusive and are not listed. The list shows a part of the results. A number with no mark means an inactive call. Calls follow the shape of the dose curve; as a rule, active = well fitted inhibition curve with a large enough effect; inconclusive = small, poorly fitted or top-dose-only effect; inactive = flat fitted curve, though single readings scatter.

Assay: qHTS for inhibitors of Vif-A3G interactions: Cherry picks; also: nearly all actives have a fitted effect of over 80% in size; as to activity, negative = fluorescence increase: % of control where 0% means no effect
Details: HeLa A3G-eYFP + Vif (tagged APOBEC3G with the HIV-1 protein that degrades it), 24 h; Potency: eYFP fluorescence increase; series mostly up to 36.9 µM; activity, negative = fluorescence increase: at the top concentration
Method in brief: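 HeLa cells stably expressing A3G-eYFP and Vif, cultured overnight then exposed to compounds at several concentrations for 24 hours at 37 C, 5% CO2; cellular yellow fluorescence (488 nm ex, 500-530 nm em) imaged on Acumen, MG132 positive control.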
Potency is read from the fitted curve at half-maximal effect.

Q: Which “activity, negative = fluorescence increase” value does the source give for `COc1ccc(N2C(=O)NC3CC2(C)Oc2ccccc23)cc1OC` (stereo not given) here?
A: The value was -7.13%.

Q: With `CCN(CC)c1ccc(/C=N/NC(=O)c2ccco2)cc1` as the compound, how does the “activity, negative = fluorescence increase” value read?
A: Its value is -18.9%.

Q: With `COc1cc(/C=N/NC(=O)c2[nH]nc3c2CCc2ccccc2-3)ccc1O` as the compound, how does the “activity, negative = fluorescence increase” value read?
A: The value was -2.56%.

Q: With `CC(C)CCNC(=O)c1ccc2c(c1)NC(=O)C(CS(=O)(=O)Cc1cccc(Br)c1)N2` (stereo not given) as the compound, how does the “activity, negative = fluorescence increase” value read?
A: Its value is 4.76% [at 46.1 µM].

Q: For `O=C(COC(=O)C12CC3CC(CC(Cl)(C3)C1)C2)N1CCCCC1`, which “activity, negative = fluorescence increase” value is on record?
A: Its value is -0.277% [at 46.1 µM].

Q: Which Potency does the source give for `CCN1/C(=C/c2cc[n+](C)cc2)C=Cc2cc(C)ccc21` here?
A: The Potency was 23.1 µM (active).

Q: With `O=c1oc2cc(O)ccc2cc1-c1nc(-c2ccc(Cl)c(Cl)c2)cs1` as the compound, how does the Potency read?
A: Its Potency is 1.84 µM (active).

Q: Which “activity, negative = fluorescence increase” value does the source give for `COc1ccc(S(=O)(=O)N2c3ccccc3OCC2CC(=O)O)cc1` (stereo not given) here?
A: The value was -10.8%.

Q: Which “activity, negative = fluorescence increase” value does the source give for `COc1ccccc1-c1cc(NC=O)c2ncc(-c3ccc(S(C)(=O)=O)cc3)n2c1` here?
A: The value was -10%.

Q: For `CCOC(=O)c1c(C)oc2ccc(N(C(=O)c3ccncc3)S(=O)(=O)c3ccc(Br)cc3)cc12`, which “activity, negative = fluorescence increase” value is on record?
A: Its value is 0.275% [at 46.1 µM].

Q: Which “activity, negative = fluorescence increase” value does the source give for `O=C(N/N=C/c1ccc2c(c1)OCO2)c1ccc2c(c1)OCCO2` here?
A: The value was -9.25%.

Q: For `CCCN(CCC)c1ccc(/C=C/c2ccnc3ccccc23)cc1`, which Potency is on record?
A: The Potency was 20.6 µM (active).

Q: Which Potency does the source give for `Cc1ccc(/C(C#N)=C\c2ccc(N3CCOCC3)o2)cc1` here?
A: The Potency was 19.8 µM (active).

Q: For `CC(CC(=O)Nc1ccc2c(c1)c(=O)n(C)n2-c1ccccc1F)c1ccccc1` (stereo not given), which “activity, negative = fluorescence increase” value is on record?
A: The value was -10.3%.

Q: For `O=C(C(=O)N1CCN(c2ccccc2Cl)CC1)c1c[nH]c2ccccc12`, which “activity, negative = fluorescence increase” value is on record?
A: The value was 1.33%.

Q: With `COc1cc(/C=N/Nc2ccc(Cl)nn2)cc(OC)c1O` as the compound, how does the “activity, negative = fluorescence increase” value read?
A: Its value is -0.889%.

Q: With `CN(C)c1ccc(/C=C2\Cc3ccccc3C2=O)cc1` as the compound, how does the Potency read?
A: Its Potency is 3.26 µM (active).

Q: Which Potency does the source give for `CCCOc1cc(N(CC)CC)ccc1/C=C(/C#N)c1nc2ccc(C)cc2[nH]1` here?
A: Its Potency is 18.4 µM (active).

Q: For `O=C(N/N=C/c1ccc([N+](=O)[O-])o1)c1cc(-c2ccc(-c3ccccc3)cc2)nc2ccccc12`, which “activity, negative = fluorescence increase” value is on record?
A: Its value is -17.5%.

Q: Which “activity, negative = fluorescence increase” value does the source give for `O=C1N/C(=N\N=C\c2ccco2)SC1Cc1ccccc1[N+](=O)[O-]` (stereo not given) here?
A: Its value is 2.93% [at 46.1 µM].

Q: For `Cc1cc(N/N=C/c2ccc(O)cc2O)nc(-n2nc(C)cc2C)n1`, which “activity, negative = fluorescence increase” value is on record?
A: The value was -1.47%.

Q: Which Potency does the source give for `CC(C)(C)C(=O)c1sc2nc(-c3cccs3)cc(C(F)(F)F)c2c1N` here?
A: The Potency was 1.3 µM (active).

Q: Which “activity, negative = fluorescence increase” value does the source give for `COC(=O)/C(=C\Nc1ccc(Cl)cc1Cl)NC(=O)c1ccc(OC)cc1` here?
A: The value was -2.72%.

Q: With `O=c1c2ccccc2sc2ccc(NCCCN3CCOCC3)cc12` as the compound, how does the Potency read?
A: Its Potency is 18.4 µM (active).

Q: For `Cc1ccc(/C=N/NC(=O)c2nc3nc(C)cc(C)n3n2)cc1`, which “activity, negative = fluorescence increase” value is on record?
A: Its value is 11.1% [at 46.1 µM].

Q: Which “activity, negative = fluorescence increase” value does the source give for `COc1ccccc1N1CCN(C(=O)c2ccc3ncsc3c2)CC1` here?
A: The value was -5.63%.

Q: Which “activity, negative = fluorescence increase” value does the source give for `CC(=O)c1cccc(NC(=S)N2c3ccccc3CC2C)c1` (stereo not given) here?
A: The value was 0.849%.

Q: For `O=C(COC(=O)c1ccc(NS(=O)(=O)c2cccs2)cc1)NCc1ccco1`, which “activity, negative = fluorescence increase” value is on record?
A: Its value is -2.14%.

Q: With `Fc1ccc(CNc2nc3ccccc3n3nnnc23)cc1` as the compound, how does the Potency read?
A: The Potency was 16.4 µM (active).

Q: With `COc1ccc(NS(=O)(=O)c2cc([N+](=O)[O-])ccc2N/N=C/c2c(C)[nH]c3ccccc23)cc1` as the compound, how does the Potency read?
A: Its Potency is 14.6 µM (active).

Q: Which Potency does the source give for `O=C1c2cccc3c([N+](=O)[O-])ccc(c23)C(=O)N1c1ccccn1` here?
A: The Potency was 5.8 µM (active).

Q: For `O=C1/C(=C/c2ccc([N+](=O)[O-])cc2)Oc2cc(O)ccc21`, which “activity, negative = fluorescence increase” value is on record?
A: Its value is -11.4% [at 46.1 µM].

Q: For `COc1ccc(/C=c2\s/c(=C/C(=O)c3ccc(C)cc3)[nH]c2=O)c(OC)c1`, which Potency is on record?
A: The Potency was 20.6 µM (active).

Q: With `Oc1ccc(C=NNC(=S)Nc2ccc(F)cc2)c(O)c1` as the compound, how does the “activity, negative = fluorescence increase” value read?
A: The value was -14.8% [at 46.1 µM].

Q: For `NC(=S)N/N=C/c1cccc(O)c1O`, which “activity, negative = fluorescence increase” value is on record?
A: The value was -2.38% [at 46.1 µM].

Q: With `Cc1ccc2[nH]c(C(=O)NN=C3CCCCC3)c(-c3ccccc3)c2c1` as the compound, how does the “activity, negative = fluorescence increase” value read?
A: The value was 0.458%.

Q: For `Nc1nc2n[nH]nc2c(=O)[nH]1`, which “activity, negative = fluorescence increase” value is on record?
A: Its value is -21.5%.

Q: With `CN1CCCc2cc(/C=C/c3ccnc4ccccc34)ccc21` as the compound, how does the Potency read?
A: The Potency was 5.17 µM (active).

Q: With `COc1ccc(NC(=O)C2Cc3c(-c4cccc(NC(C)=O)c4)ccnc3O2)cn1` (stereo not given) as the compound, how does the “activity, negative = fluorescence increase” value read?
A: The value was -12.3%.

Q: With `CCN(CC)C(=O)c1ccc(/C=C/c2c[nH]c3ccccc23)[n+](C)c1` as the compound, how does the Potency read?
A: The Potency was 18.4 µM (active).

Q: For `COC(=O)C1=C(Nc2ccc(C)cc2)C=C(C)C(C(=O)OC)C1c1cccc(OC)c1` (stereo not given), which “activity, negative = fluorescence increase” value is on record?
A: The value was -10.6%.

Q: For `COc1ccc(O)c(C(=O)c2coc(=N)c(C(=O)Nc3ccc(SC(F)F)cc3)c2)c1`, which Potency is on record?
A: The Potency was 23.1 µM (active).

Q: Which “activity, negative = fluorescence increase” value does the source give for `Cc1c(Cl)cccc1NC(=O)c1oc2ccc(S(=O)(=O)N3CCC4(CC3)OCCO4)cc2c1C` here?
A: The value was -4.65% [at 46.1 µM].

Q: For `CC(C)(C)NCC(=Cc1ccccc1)C(=O)c1ccccc1`, which “activity, negative = fluorescence increase” value is on record?
A: The value was 3.08%.

Q: With `Cn1c(=O)[nH]c(=O)c2c1nc(Br)n2Cc1cccc(Br)c1` as the compound, how does the “activity, negative = fluorescence increase” value read?
A: The value was -5.77%.

Q: Which Potency does the source give for `CC(=O)Nc1sc(/C(C#N)=C\c2cccc(Cl)c2)nc1-c1ccc(C)cc1` here?
A: The Potency was 8.2 µM (active).

Q: With `Cn1c(-c2ccccc2)cc2c3no[n+]([O-])c3ccc21` as the compound, how does the “activity, negative = fluorescence increase” value read?
A: The value was -7.06%.

Q: Which Potency does the source give for `CCc1cccc2cc3c(N)c(C(=O)Nc4ccc(S(=O)(=O)N5CCCC5)cc4)sc3nc12` here?
A: Its Potency is 4.98 µM (active).

Q: Which Potency does the source give for `CCN1C(=S)SC(=O)C1=C1C=C(C)N(Cc2ccco2)C(C)=C1` here?
A: The Potency was 14 µM (active).

Q: Which Potency does the source give for `Cc1ccc2nc(/C(C#N)=C\c3ccc([N+](=O)[O-])o3)[nH]c2c1` here?
A: The Potency was 3.26 µM (active).
